Results reported in PubChem BioAssay AID1851 (National Center for Advancing Translational Sciences (NCATS), 2009).
Hit rate of the full screen: of about 16,000 compounds, about 5,100 (32%) were called active. Another 25% or so got no clear call; they are omitted. Calls follow the shape of the dose curve; as a rule, active = well fitted curve in the direction sought with a large enough effect; inconclusive = small, poorly fitted or top-dose-only effect, or effect the other way; inactive = no such curve, though single readings can be large or run the other way. The list shows a part of the results.

target: Cytochrome P450 3A4 (Homo sapiens) (UniProt P08684); experiment: Cytochrome panel assay with activity outcomes; conditions: recombinant CYP, pro-luciferin dealkylation, luminescence, p450-cyp3a4; series mostly up to 57.1 µM
Sequence (P08684 whole entry, looked up): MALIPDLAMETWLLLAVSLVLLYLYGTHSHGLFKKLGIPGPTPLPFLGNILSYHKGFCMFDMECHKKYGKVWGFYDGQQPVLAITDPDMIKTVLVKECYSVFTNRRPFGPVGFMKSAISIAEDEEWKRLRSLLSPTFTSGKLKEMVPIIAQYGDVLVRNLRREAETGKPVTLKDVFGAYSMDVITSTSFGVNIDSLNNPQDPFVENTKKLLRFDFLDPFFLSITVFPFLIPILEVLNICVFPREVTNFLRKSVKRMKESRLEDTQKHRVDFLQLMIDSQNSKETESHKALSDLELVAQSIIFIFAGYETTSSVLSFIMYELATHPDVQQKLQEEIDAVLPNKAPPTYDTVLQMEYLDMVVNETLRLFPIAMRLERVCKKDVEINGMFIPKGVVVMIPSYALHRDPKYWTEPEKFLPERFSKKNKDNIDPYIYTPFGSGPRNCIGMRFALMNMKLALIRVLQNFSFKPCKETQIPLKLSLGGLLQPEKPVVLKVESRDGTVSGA
% is scaled to controls: 0 for no effect and ±100 for the full control effect.

activity, negative = inhibition, inactive:
Cn1cccc1CC(=O)N/N=C\c1cccs1 3.8% [at 2.29 µM]
Oc1ccc2ccccc2c1Cc1c(O)ccc2ccccc12 -19% [at 11.4 µM]
CCCC1c2c(ccc3ccccc23)Oc2ccc3ccccc3c21 -11.1% [at 11.4 µM]
COC(=O)c1cc(Br)c(=O)n(CCN2CCCC2)c1 8.19% [at 2.29 µM]
NC(=O)OC[C@H](O)COc1ccc(Cl)cc1 -3.48% [at 25.6 µM]
Nc1[nH]n2c(=O)cc(-c3ccccc3)nc2c1N=Nc1ccccc1 -10.8% [at 2.29 µM]
O=C(O)c1cccc(SSc2cccc(C(=O)O)c2)c1 -11.9% [at 11.4 µM]
Cc1ccc2[nH]c3c(N4CCc5ccccc5C4)ncnc3c2c1 -19.7% [at 2.29 µM]
CCCCN1C(=O)NC(NC(=O)c2ccco2)(C(F)(F)F)C1=O (stereo not given) 2.31% [at 2.29 µM]
N#C[C@H](c1ccccc1)N1CCCN([C@@H](C#N)c2ccccc2)C1c1ccccc1O (stereo not given in full) -24.5% [at 11.4 µM]
COc1ccc(C(=O)Oc2cc(/C=N/NS(=O)(=O)c3ccc(C)cc3)ccc2OC)cc1 -26% [at 2.29 µM]
O=C(O)[C@@H]1CCCNC1 -0.161% [at 25.6 µM]
NCCc1nc(-c2nc(C(=O)O)cs2)cs1 -14.8% [at 11.4 µM]
CCOc1c2ccc(C(=O)NCc3ccc(OC(F)(F)F)cc3)cc2nn1C 16.7% [at 2.29 µM]
O=C1O[C@@H]([C@H](O)[C@H](O)[C@H](O)CO)[C@@H](O)[C@@H]1O -1% [at 11.4 µM]
COc1cc(/C=C/C(=O)Nc2cc(C(F)(F)F)ccc2Cl)cc(OC)c1OC -14.2% [at 11.4 µM]
Cc1cc2c(=O)[nH]c(N)nc2nc1C -3.61% [at 11.4 µM]
O=C(O)CC12C[C@H]3C[C@@H](CC(O)(C3)C1)C2 -10.4% [at 11.4 µM]
COc1c(O[C@H]2O[C@@H](CO)[C@@H](O)[C@@H](O)[C@@H]2O)cc2c(c1OC)-c1ccc(SC)c(=O)cc1[C@H](NC(C)=O)CC2 -4.87% [at 25.6 µM]
O=C(O)[C@@H]1[C@@H]2C[C@@H]3[C@@H](OC(=O)[C@@H]31)[C@H]2Br -5.69% [at 11.4 µM]
C[C@@H](N1CCOCC1)[C@@](O)(c1ccccc1)c1ccccn1 -13% [at 11.4 µM]
Cn1c(=O)c2[nH]c(CSCc3ccccc3)nc2n(C)c1=O -25% [at 11.4 µM]
O=C(NCc1cccnc1)[C@@H]1[C@@H](C(=O)O)[C@H]2CC[C@@H]1O2 -23.9% [at 11.4 µM]
Cc1cc(C)n(-c2nc(NCC(C)O)c3c4c(sc3n2)COC(C)(C)C4)n1 (stereo not given) -17.9% [at 11.4 µM]

AC50, inactive:
CN(C)c1ccc(/C=C2/C(=O)N(c3ccc([N+](=O)[O-])cc3)N=C2N2CCOCC2)cc1
COC(=O)C1CSC(C(=O)OC)N1C(=O)Nc1ccccc1 (stereo not given)
N=C(N)SCCN
COc1ccc(NC(=O)N2CC3(CCN(C(=O)c4cnccn4)CC3)C2)cc1
Cc1cccc[n+]1CC(=O)Nc1ccc([N+](=O)[O-])cc1Cl
CC(C)Cn1c(-c2nn(C)cc2Cl)n[nH]c1=S
O=C(Nc1c(C(=O)N2CCOCC2)cnn1-c1ccccc1)c1ccco1
O=C(O)CCCCCNC(=O)c1ccncc1
O=C(Cn1ccnc1[N+](=O)[O-])NCCO
CCOc1ccc(N=C2NC(=O)C(CC(=O)O)S2)cc1 (stereo not given)
O=C(NC[C@@H](O)CO)c1c(I)c(C(=O)NC[C@@H](O)CO)c(I)c(N(CCO)C(=O)CO)c1I
OC(CCCN1CCCCC1)(c1ccccc1)c1ccccc1
CC1(C)CO[C@H](CC(=O)O)CN1
Cc1ccc(/C=C/c2ccc(=O)n(Cc3ccc(Cl)cc3Cl)n2)cc1
COc1ccc(NC(=O)N2CC[C@@]3(CCCNC3)C2)cc1
CC(C)Cc1nc(N2CCN(C(=O)c3ccccc3)CC2)c(C#N)c2c1CCC2
CCOC(=O)CSc1n[nH]c(NC(=O)c2cccc(C(F)(F)F)c2)n1
CCNS(=O)(=O)c1ccc(NS(C)(=O)=O)cc1
CC(C)CN1CCC2(CC1)CCN(C(=O)c1cccc(F)c1)CC2
CCC(=O)O[C@H](CC(=O)O)C[N+](C)(C)C
CS(=O)(=O)N1CCC2(CCN(C(=O)Nc3cccc(C#N)c3)CC2)CC1
CC[C@](N)(CCC(=O)O)C(=O)O
CC(=O)N=c1sc(S(N)(=O)=O)nn1C
Nc1nc(Nc2ccccc2)nc2c1ncn2[C@@H]1O[C@@H](CO)[C@H](O)[C@@H]1O
Cc1ncc2c(c1O)COP(=O)(O)OC2
CCC(C)n1nnc2c(=O)oc3ccccc3c21 (stereo not given)
CCCCc1c(O)nc(SCCN(C)C)n(-c2ccccc2)c1=O
Cc1[nH]nc(N2CCCCCC2)c1[N+](=O)[O-]
C=C[C@H](N)CCC(=O)O
CN(/C=C/C(=O)C(F)(F)F)Cc1ccccc1
O=C(Nc1cccc(F)c1)N1CC2(CCN(S(=O)(=O)c3ccccc3)CC2)C1
CCCN(CCC)C(=O)[C@@H](CCC(=O)O)NC(=O)c1ccccc1

AC50, active:
c1cncc(-c2ccc3ncnc(N4CCNCC4)c3c2)c1 12.6 µM
CO[C@@H]1/C=C\O[C@@]2(C)Oc3c(C)c(O)c4c(c3C2=O)C(=N[C@H]2CC[C@H](O)O[C@@H]2C)C=C(NC(=O)/C(C)=C\C(=O)[C@@H]2C[C@@H]2[C@@H](O)[C@H](C)[C@@H](O)[C@H](C)[C@H](OC(C)=O)[C@@H]1C)C4=O 1.26 µM
c1ccc(Nc2ncncc2-c2ccoc2)cc1 2 µM
Cc1ccc(NC(=O)c2cc(Cl)nc3ccccc23)cc1 10 µM
Cc1onc(-c2ccccc2)c1C(=O)NCCc1c[nH]c2ccccc12 8.91 µM
CCOC(=O)C1=NOC(CNC(=O)C2=NOC(CNC(=O)c3c(-c4ccccc4Cl)noc3C)C2)C1 (stereo not given) 12.6 µM
COc1ccc(CNc2nc(-c3cccc(C#N)c3)nc3ccccc23)c(OC)c1 2.51 µM
COc1ccc(CNc2nc(-c3cccc(NS(C)(=O)=O)c3)nc3ccccc23)c(OC)c1 2.51 µM
CCS(=O)(=O)N1CCC[C@H]2CN3CCc4cc(OC)ccc4[C@@H]3C[C@@H]21 5.01 µM
COc1cc2c(cc1C(F)(F)F)N(C(=O)Nc1cc(F)cc(-c3cccnc3)c1)CC2 2.51 µM
CC(C)c1ccc(O)c(NC(=O)c2ncn[nH]2)c1 10 µM
COc1ccc(OC)c(C2CC(=O)C3=C(C2)NC(=O)CC3c2ccc(O)c(OC)c2)c1 (stereo not given) 8.91 µM
O=C(CCC1CCCCC1)Nc1c2c(nn1-c1ccc(F)cc1)CS(=O)(=O)C2 5.62 µM
COc1ccccc1CNc1cc(-c2cccc(NS(C)(=O)=O)c2)ncn1 5.01 µM
Cc1cccc(CSCCNC(=O)c2ccc(N(C)S(=O)(=O)c3ccccc3)cc2)c1 3.98 µM
Cc1noc(C)c1-c1nc(Nc2ccncc2)c2ccccc2n1 0.316 µM
Cc1cnc(CNc2ncnc3ccc(-c4ccccc4Cl)cc23)cn1 2.51 µM
COc1ccccc1CNc1ncnc2ccc(-c3ccoc3)cc12 15.8 µM
Cc1nc2cncnc2n(C2CC2)c1=O 15.8 µM
Cc1ccc(C(=O)CNc2nc3c(c(=O)[nH]c(=O)n3C)n2Cc2ccccc2)cc1 5.01 µM
C=CCNc1nc(SCC=C)nc2ccsc12 12.6 µM
O=C(NNS(=O)(=O)c1cc(Cl)cc(Cl)c1)c1sccc1-n1cccc1 7.94 µM
Cc1cnc(CNc2nc(-c3ccoc3)nc3ccccc23)cn1 12.6 µM
CC1(C)SC(=S)N(Cc2ccc3c(c2)OCO3)C1N(O)C(=O)NC1CCCCC1 (stereo not given) 1.12 µM
Cc1cc(CNC(=O)[C@@H]2C[C@H]2[C@@H](NP(=O)(c2ccccc2)c2ccccc2)c2ccccc2)nn1C 0.398 µM
COCCn1c(=O)c(-c2cc(F)cc(F)c2)nc2cnc(OC)nc21 15.8 µM
COc1ccc(OC)c(S(=O)(=O)N2CCC(C(=O)Nc3ccc(C)c(C)c3)CC2)c1 5.01 µM
CNC(=S)N1N=C(c2ccc(OC)cc2)CC1c1ccc(N(C)C)cc1 (stereo not given) 3.98 µM
O=c1c2ccc([N+](=O)[O-])c3cccc(c32)c2nc3ccccc3n12 0.891 µM
Cc1ccccc1-n1nc2c(c1NC(=O)c1ccc(S(=O)(=O)N(C)C)cc1)CSC2 14.1 µM
O=S(=O)(c1ccccc1)N1CCC2(CCN(Cc3ccncc3)CC2)CC1 3.98 µM
FC(F)(F)c1ccccc1-c1ccc2ncnc(NCc3cccnc3)c2c1 1.58 µM
COCC1C2CC[C@H]3C(OCc4ccc(F)cc4C(F)(F)F)OC[C@]4(C)[C@H]3C2=C(CN4C(=O)OC(C)(C)C)[C@H](C)C1COC (stereo not given in full) 15.8 µM
CS(=O)(=O)N1CCC[C@@]2(CCN(C(c3ccccc3)c3ccccc3)C2)C1 10 µM
O=S(=O)(c1ccccc1)c1cnc(-c2cccnc2)nc1-c1ccc(Cl)cc1Cl 2.82 µM
Cc1nc2sc(C#N)c(N)c2c2c1CCCC2 14.1 µM
COc1ccc2[nH]cc(CCNc3ccnc(-c4ccccc4Cl)n3)c2c1 2 µM
Cc1ccc(COc2ccc(Br)cc2/C=N/O)cc1 7.94 µM
CC(C/C=N/NC(=O)COc1cc(Cl)ccc1Cl)c1ccccc1 (stereo not given) 14.1 µM
O=C(Nc1cccc(Br)c1)/C(=C\c1cccnc1)NC(=O)c1ccco1 0.501 µM
COc1ccc(CNc2ncnc3ccc(-c4ccc(C(=O)N(C)C)cc4)cc23)c(OC)c1 2.51 µM
CCN1C(=O)C(CC(=O)Nc2ccc(OC)cc2)N(Cc2cccnc2)C1=S (stereo not given) 11.2 µM
CN1CCN(c2ncc3nc(-c4cn(C)c5ccccc45)c(=O)n(-c4ccccc4)c3n2)CC1 25.1 µM
COc1ccccc1-c1nccc(-n2ccnc2)n1 1.58 µM
